40 molecules from PubChem BioAssay (NCI) can be followed below.

Structures are written as SMILES. The panel holds about 83,000 compounds, 20% with a hit somewhere; the sample as a whole holds those more often.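 Cells were grown in 96-well plates and exposed to the test compound at a single concentration for 48 hours; results are reported as percent growth, with values below 10 considered active.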 Calls of active or inactive are those of the source.

For this test, the system named is T-47D breast. Put plainly: NCI-60 one-dose screen, 48 h (100 = growth as untreated, 0 = no growth, -100 = all killed). The following applies: 10 µM unless noted. Here is the method:
Growth inhibition of the T-47D human tumor cell line is measured as a screen for anti-cancer activity. Cells are grown in 96 well plates and exposed to the test compound for 48 hours. Compounds are tested at a single concentration, which is 10^-5 M for most compounds. The reported endpoint is percent growth (GI% or GIPRCNT), where numbers from 0 - 100% represent growth inhibition, and numbers from -100% - 0 represent cell death. For example, a value of 40 represents 60% growth inhibition. A value of 0 means no net growth occurred over the course of the experiment. A value of -40 indicates 40% of cells at the beginning of the experiment died by the end of the experiment. A value of -100 means all cells are dead at the end of the experiment.
NCI-60 Human Tumor Cell Lines Screen was performed using the standard one-dose NCI protocol, which is described in more detail at https://dtp.cancer.gov/discovery_development/nci-60/default.htm.
Compounds with GIPRCNT values below 10 were considered active. Activity score was based on GIPRCNT using the following formula: […]
Score is 0 for GIPRCNT values of 100 or above, 50 for GIPRCNT values of 0, and 100 for GIPRCNT values of -100.
Regarding `COc1ccc2c(c1)C(=O)/C(=C/c1cccc(OCC(=O)Nc3nc(C)c(C)s3)c1)O2`, the growth was -6.43% (active).
Regarding `O=C1/C(=C/c2ccc(Br)cc2)C=C(c2ccccc2)N1CCc1ccccc1`, the growth was 50.5% (inactive).
As for `Cc1ccc(Cl)cc1NC(=O)c1cc2ccccc2cc1O`, the figure is -12.1% (active).
The result for `COc1ccc(-c2nc(SCC(=O)Nc3nc(-c4ccccc4)cs3)[nH]c(=O)c2C#N)cc1` reads 84.3% (inactive).
The result for `COc1ccc(-c2cc(-c3cc(OC)c(OC)c(OC)c3)c(C#N)c(N3CCOCC3)n2)cc1O` reads 78.3% (inactive); that for `COc1nc(N(C)O)nc(N(C)O)n1`, 30.3% (inactive).
`COc1cc(C(=O)c2cc(C)c3[nH]c4ccc(Cl)cc4c3c2C)cc(OC)c1OC`: the growth is 70.4% (inactive).
The result for `COc1ccccc1CNCCCN1C(=O)c2ccc3c4c(ccc(c24)C1=O)C(=O)N(CCCNCCCCN)C3=O` reads -14.7% (active).
Consider `Cc1nc2ccccc2n1CC1NC(=O)NC1=O` (stereo not given), for which the growth was 103% (inactive).
As to `CCc1c2c(nc3ccc(OC(=O)OCc4ccc(B5OC(C)(C)C(C)(C)O5)cc4)cc13)-c1cc3c(c(=O)n1C2)COC(=O)[C@]3(O)CC`, the growth is 7.4% (active).
As for `Nc1n[nH]c2cc(F)c([C@@H]3Nc4c(F)cc5[nH]ncc5c4[C@H]4C5CCC(C5)[C@@H]34)cc12` (stereo not given in full), the growth was 83.8% (inactive).
As for `O=C(Nc1cccc(Oc2nnc(Cl)c3ccccc23)c1)Nc1ccc(Cl)c(C(F)(F)F)c1`, the figure is -24.6% (active); as for `CC(C)(C)c1ccc(/C=C/C(=O)Nc2ccc(O)cc2)cc1`, 64.4% (inactive); as for `COc1ccc(/C=C/c2c(C(=O)/C=C/c3ccc(F)cc3)c(C)nc3ccccc23)cc1`, 30.6% (inactive).
As for `N#Cc1c(-c2cccc(Cl)c2)cc(-c2cccc(F)c2)[nH]c1=O`, the figure is 84.5% (inactive).
For the molecule `O=[N+]([O-])c1ccc(C2CC(c3ccccc3)=Nc3ccccc3S2)cc1` (stereo not given), the growth is 70.9% (inactive).
The result for `Cc1c(C(=O)NC(Cc2ccccc2)C(O)C(=O)NCc2ccc(F)cc2)[nH]c2ccccc2c1=O` (stereo not given) reads 102% (inactive); that for `O=c1c2cc(F)ccc2sc2c(NCCN3CCCCC3)nc3ccccc3c12`, 66.9% (inactive); that for `COc1cccc(-c2nc3sccn3c2/C=C/C(=O)c2ccc(C(F)(F)F)cc2)c1`, 64.1% (inactive).
Consider `Cc1cc(C(=O)c2ccccc2)c(C)c2c1[nH]c1ccc(Cl)cc12`, for which the growth was 63.5% (inactive).
The result for `CCN(CC)c1nc(SCC(=O)Nc2nc3ccc(C)cc3s2)nc(-c2ccccc2)c1C#N` reads 75.8% (inactive); that for `N[C@@H](CCCCNCC(=O)O)C(=O)O`, 96.9% (inactive).
On to `O=C(/C=C/c1c(Cl)nc2sccn12)c1ccc(F)c(F)c1`, for which the growth is 50.3% (inactive).
As for `O=C1/C(=C\c2c[nH]c3ccccc23)c2ccccc2N1c1c(Cl)cccc1Cl`, the figure is 1.28% (active); as for `N=c1sc(Cc2ccc(Cl)cc2)cn1CC(=O)c1ccc(F)cc1`, 64.6% (inactive).
`Cc1ccc(S(=O)(=O)n2cc(CNc3ccc(N4CCOCC4=O)cc3)c3ccccc32)cc1`: the growth was 56.9% (inactive).
On to `CC(=O)O[C@]1(C(C)=O)CCC2C3C[C@H](C)C4=CC(=O)CC[C@]4(C)C3CC[C@@]21C` (stereo not given in full), for which the growth is 95.3% (inactive).
The result for `COc1ccc(-c2nc(SCCC(C)C)nc(N/N=C\c3cccc(Cl)c3)c2C#N)cc1` reads 59.7% (inactive).
Consider `O=S(=O)(NCCCNc1cc(-c2c(-c3cccc(O)c3)nc3sccn23)ccn1)c1cccc(Cl)c1`, for which the growth was 6.58% (active).
Consider `Cc1ccc(/C=C2\C(=O)N(C)c3ccc(S(=O)(=O)Nc4ccc(C(C)(C)C)cc4)cc32)s1`, for which the growth was 55% (inactive).
Turning to `COc1ccc(CNC(=O)C(O)C(Cc2ccccc2)NC(=O)c2[nH]c3ccccc3c(=O)c2C)cc1OC` (stereo not given), the growth was 97.8% (inactive).
The result for `NNC(=O)c1nc(N)n(-c2ccc(S(N)(=O)=O)cc2)n1` reads 93.5% (inactive).
As for `COc1cccc(/C=C/C(=O)c2c(C)nc3ccccc3c2/C=C/c2ccc(C)cc2)c1OC`, the figure is 29.1% (inactive); as for `CCOC(=O)c1csc(NC(=O)COc2cccc(/C=C3\Oc4cc(OC)ccc4C3=O)c2)n1`, 68.9% (inactive).
For `CCC(CO)Nc1nc2ccc(Cl)cc2c2ccccc12` (stereo not given), the growth was 59.5% (inactive).
With `O=C(c1ccccc1)c1c(/C=C/c2ccccc2)nc2ccccc2c1/C=C/c1ccc(Br)cc1`, the growth is 95.4% (inactive).
As for `O=Cc1c[nH]c2ccc(-c3csc4ccccc34)cc12`, the growth was 70.7% (inactive).
As for `N#Cc1c(N2CCNCC2)nc2sc3cc(Cl)c(Cl)cc3n2c1=N`, the figure is 89.5% (inactive); as for `Cn1c2c(c3ccc(Cl)c(Cl)c31)C(C#N)C1(CCNCC1)NC2=O` (stereo not given), 46.8% (inactive); as for `COc1cccc(C(=O)NCCNc2cc(-c3cn(-c4ccccc4)nc3-c3cccc(OC)c3)ccn2)c1`, 22.1% (inactive).
